Hits are enriched below; roughly 1.8% of the tested compounds scored in any of these assays.
PAX8 reporter – inhibitors of PAX8-driven TPO luciferase reporter, primary screen, RMG-I cells, single concentration | hit rate 1.2% among 360,000 | SteadyGlo, 24 h | AID 652154, 2013 | inhibition, % at 12.6 µM;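 active = mean replicate inhibition at least 60% with every replicate also reaching 60%; inconclusive = only one of the two criteria is met; inactive = mean below 60% and not all replicates reaching 60%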;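 also: luciferase light reporting Pax8 driven TPO promoter activity; plate controls were median of neutral control wells for no effect and mitoxantrone controls for full effect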
EWS-Fli block – EWS/Fli-driven NR0B1 reporter inhibitors, primary screen, A673 cells, NR0B1 luciferase, luminescence, MLPCN library | viability-normalised | hit rate 0.67% among 350,000 | AID 651661, 2012 | inhibition, % at 12.6 µM;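 active = mean inhibition of at least 50% after viability correction, with every replicate also passing that limit; inconclusive = mean reaches 50% but only one of two replicates passes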;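 also: firefly luciferase signal divided by Alamar Blue viability fluorescence both relative to DMSO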
CFTR F508del cor – F508del CFTR correction, initial screen, CFBE line, single point. CFBE cells, YFP halide quenching; stimulated with forskolin plus potentiator P3; % fluorescence drop versus neutral controls. activity (quench increase), % at 7.58 µM. hit rate 0.36% among 350,000. AID 720511, 2013;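 active = mean added fluorescence quench of at least 8% versus neutral control, with both replicates also reaching 8%; inconclusive = only one of the mean or replicate conditions met; inactive = mean below 8% and not both replicates reaching 8%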;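 also: cells transiently co-express mutant CFTR-F508del with the halide-sensitive YFP; corrector assay measuring rescue of mutant channel to the surface after 24 h compound exposure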
LGR2 antag – inhibitors of bursicon-induced LGR2 CRE-luciferase signal, primary screen, cell-based, HEK293, CRE-luciferase reporter, bursicon stimulation; Drosophila bursicon receptor LGR2 (rickets); bursicon-stimulated, 4 h; inhibition, % at 9.99 µM; hit rate 0.35% among 380,000; AID 720647, 2013;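 active = drop in luminescence signal, shown as inhibition above about 50% in the replicate tests, limit read from the data, passing the limit was not always enough; inconclusive = probably only some replicates passing the limit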;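 also: agonist challenge used bursicon conditioned medium at about half maximal strength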
Starred values were filed as active, the others as inactive; ? = inconclusive; / = no result shown.

SMILES	PAX8 reporter	EWS-Fli block	CFTR F508del cor	LGR2 antag
COc1ccc(C(c2nnnn2Cc2ccccc2)N2CCC(n3c(=O)[nH]c4ccccc43)CC2)cc1 (stereo not given)	89*	-1	3	36
COc1ccc(CC2C(=O)NC(C)C(=O)N(C)C3C(=O)N(C)C(Cc4ccc(O)c(c4)Oc4ccc(cc4)C3O)C(=O)NC(C)C(=O)NC(C)C(=O)N2C)cc1 (stereo not given)	110*	44	-1	99*
O=c1[nH]c2ccccc2n1C1CCN(C(CCc2ccccc2)c2nnnn2Cc2ccccc2)CC1 (stereo not given)	108*	24	3	99*
O=C(Cc1ccncc1)N1CCCCN2[C@@H](CO)[C@@H](c3ccc(C#CC4(O)CCCC4)cc3)[C@@H]2C1	13	/	1	-19
Cc1ccc(/C=C2/C(=O)NC(=O)N(CC3CCCO3)C2=O)s1 (stereo not given)	-63	0	/	6
CCOC(=O)[C@@H]1[C@@H]2NC(=S)N(C)[C@@]1(COCc1ccc(OC)cc1)Oc1ccccc12	8	-10	2	/
CC(C)CC#Cc1ccc([C@@H]2[C@@H](CO)N3CCCCN(C(=O)Cc4ccccn4)C[C@@H]23)cc1	20	17	1	19
CSCCC(c1nnnn1-c1c(C)cccc1C)N1CCC2(CC1)C(=O)NCN2c1ccccc1 (stereo not given)	8	1	0	?
CC=CC(C)=CC(C)C(=O)CC(O)CC1CC(=O)NC(=O)C1 (stereo not given)	14	-22	10*	17
O=[N+]([O-])c1ccc(N(CCO)CCO)c2c1no[n+]2[O-]	109*	20	-11	?
COc1ccc(C#Cc2ccc([C@@H]3[C@H](CO)N4CCCCN(C(=O)Cc5ccncc5)C[C@@H]34)cc2)cc1	-29	/	-6	-9
O=C1NC(=O)N(c2ccccc2)C(=O)/C1=C/C=C/c1ccco1	-24	60*	-3	-9
C/C(=C\c1ccc(N(C)C)cc1)[N+](=O)[O-]	/	52*	2	96*
COc1ccc(NC(=O)C2C3CCC(O3)C2C(=O)O)c(OC)c1 (stereo not given)	12	-10	-3	-16
COc1ccc(C#Cc2ccc([C@@H]3[C@@H](CO)N4CCCCN(C(=O)Cc5cccnc5)C[C@H]34)cc2)cc1	17	-16	-3	1
COC(=O)c1ccc(NC(=O)CSc2nc3ccc(N4C(=O)C5C6C=CC(C6)C5C4=O)cc3s2)cc1 (stereo not given)	8	-22	/	104*
COc1ccc2c(c1)C(NC(C)=O)CCc1cc(OC)c(OC)c(OC)c1-2 (stereo not given)	84*	55*	-5	-4
Cc1cc(C)cc(N2C(=O)NC(=O)/C(=C/c3cccn3-c3ccc(Cl)cc3)C2=O)c1	36	32	-6	?
CC1CCOC(=O)C=CC=CC(=O)OC2CC3OC4C5OC5(C)C(O)CC4(COC(=O)C1O)C2(C)C31CO1 (stereo not given)	104*	22	-10	104*
CCn1ccnc1CN1CCCC(C(=O)c2cc(F)ccc2OC)C1 (stereo not given)	5	3	-2	7
Cc1ccc(OC(=O)N(C)C[C@@H]2OCc3ccccc3-c3c(n(C)c4ccccc34)C(=O)N([C@@H](C)CO)C[C@H]2C)cc1	98*	24	2	33
COc1cccc(CNCCc2ccc3c(c2)OCO3)c1OC	9	1	0	16
Cc1ccccc1-c1ccc([C@@H]2[C@H]3CN(C(=O)Cc4ccccn4)CCCCN3[C@H]2CO)cc1	-8	-6	-1	5
CNC(=O)Oc1cccc2ccccc12	17	21	-6	-14
Clc1ccc(C(c2ccc(Cl)cc2)n2cc[n+](CC(OCc3ccc(Cl)cc3Cl)c3ccc(Cl)cc3Cl)c2)cc1 (stereo not given)	97*	49	2	87*
SMILES	PAX8 reporter	EWS-Fli block	CFTR F508del cor	LGR2 antag
CN1CCN(c2ccc([N+](=O)[O-])c3no[n+]([O-])c23)CC1	88*	33	18*	105*
CNC(=O)OCc1n(C)cc[n+]1C	6	-4	/	-5
CSCCC(c1nnnn1-c1c(C)cccc1C)N1CCC(n2c(=O)[nH]c3ccccc32)CC1 (stereo not given)	13	22	4	93*
CN1CCN(c2ccc(S(C)(=O)=O)cc2[N+](=O)[O-])CC1	-8	-1	0	2
CNC(=O)Oc1ccc(-c2cn3cc(C)ccc3n2)cc1	40	70*	0	/
CC[C@H](C)[C@@H]1NC(=O)CNC(=O)c2csc(n2)[C@H](C(C)(C)O)OC(=O)C(C)(C)[C@H](CCCC(C)(Cl)Cl)OC(=O)c2csc1n2	102*	2	-12	/
